TbPYK inhibitor: inhibitors of Trypanosoma brucei pyruvate kinase; Q57TT1; TbPYK enzyme, Kinase-Glo Plus ATP luminescence, 45 min; Potency, µM (top dose mostly 76.8 µM), for inactives: at the top dose activity, negative = inhibition, actives largely listed as inhibitors; hit rate 0.12% among 410,000; AID 624173; further: potency means the concentration at half of the fitted maximal effect; on the % scale 0 is the no-effect control and ±100 the full control effect; nearly all actives have a fitted effect of over 50% in size
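Readout: single end-point luminescence (Kinase-Glo Plus, 10 min). Reaction conditions were TbPYK/substrate plus 130 uM ADP, 45 min at RT, pH 7.2 TEA buffer. No-enzyme wells served as controls, and data were normalized before concentration-response fitting.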
LmPK inh: inhibitors of Leishmania mexicana pyruvate kinase | Q27686 | purified LmPK, Kinase-Glo ATP luminescence, 1 h | Potency, µM (titrated, usually from 57.5 µM), for the others: at the top dose activity change, negative = inhibition, usual class: inhibitors | hit rate 0.37% among 290,000 | AID 1721; further: potency means the concentration at half of the fitted maximal effect; on the % scale 0 is the no-effect control and ±100 the full control effect
Target sequence (Q27686 whole entry, looked up): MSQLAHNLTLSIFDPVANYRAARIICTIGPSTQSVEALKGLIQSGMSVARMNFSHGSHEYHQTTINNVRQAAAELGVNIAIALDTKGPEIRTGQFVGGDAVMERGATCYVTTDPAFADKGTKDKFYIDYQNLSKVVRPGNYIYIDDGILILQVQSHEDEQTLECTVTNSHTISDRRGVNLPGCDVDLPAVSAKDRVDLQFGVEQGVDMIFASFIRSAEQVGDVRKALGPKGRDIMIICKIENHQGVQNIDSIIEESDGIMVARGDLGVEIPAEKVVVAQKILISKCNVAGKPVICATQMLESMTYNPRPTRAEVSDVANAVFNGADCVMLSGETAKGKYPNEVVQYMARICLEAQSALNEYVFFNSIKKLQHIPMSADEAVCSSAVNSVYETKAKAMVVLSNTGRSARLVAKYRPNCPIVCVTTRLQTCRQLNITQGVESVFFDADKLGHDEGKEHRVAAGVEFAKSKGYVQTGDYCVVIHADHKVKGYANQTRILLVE
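Screened at intermediate enzyme activity to detect both inhibitors and activators: LmPK at 0.1 nM, with a 0.5 nM enzyme column as activation reference. PEP 0.5 mM, ADP 0.1 mM; ATP detected by luminescence after 1 h.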
SARS PLpro yeast: inhibitors of SARS-CoV papain-like protease in yeast; S. cerevisiae expressing SARS-CoV PLpro, growth rescue; hit rate 0.19% among 330,000; AID 485353; Potency, µM (highest dose often 32.9 µM), for inactives: at the top dose activity, positive = growth rescue, most hits filed as activators; calls by dose curve; further: potency means the concentration at half of the fitted maximal effect; 0% is about no effect; nearly all actives have a fitted effect of over 55% in size
NS1 function inh: inhibitors of influenza NS1 protein function. Potency, µM (doses to about 46.1 µM), inactives show at the top dose activity, positive = more growth. hit rate 0.4% among 270,000. AID 2326; calls by dose curve; further: potency means the concentration at half of the fitted maximal effect; actives are rising curves; nearly all actives have a fitted effect of over 50% in size
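In this qHTS, NS1 from influenza A is expressed in budding yeast, where it slows growth. Cells are switched from glucose to 2% galactose medium (pH 6.0, -URA), treated with compound, and growth recovery is read at OD600.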
Shiga toxin inh: blocks Shiga toxin action in Vero cells; inhibition, % at 38.7 µM; hit rate 9.2% among 290,000; Vero cells, Shiga toxin protein synthesis inhibition reporter; in the data active means inhibition mostly above about 28%, no sharp cut-off; inactive means mostly below about 43%; further: 0% is about no effect
CHX counter: counter-screen for Shiga toxin inhibitors: cycloheximide protein synthesis inhibition | cell reporter, cycloheximide protein synthesis inhibition counterscreen | max response, % | hit rate 12% among 300,000 | AID 2314; in the data active means max response mostly above about 13%, no sharp cut-off; inactive means mostly below about 14%; further: read at 38.3 µM for the half of the compounds with a filed dose; 0% is about no effect
The depositor's hits bear a star; u = inconclusive; x = no result shown; ! = not active in a repeat; [ ] = dose if it differs, or a comment. Only a selection was taken, and hits are over-represented in it overall. Unless noted, the call rests on the fitted dose curve; in most records, active means well fitted curve in the direction sought with a large enough effect; inconclusive means small, poorly fitted or top-dose-only effect, or another doubt; inactive means no such curve, though single readings can be large; an effect the other way counts as inactive or inconclusive.

SMILES	TbPYK inhibitor	LmPK inh	SARS PLpro yeast	NS1 function inh	Shiga toxin inh	CHX counter
Cc1nn(-c2ccccc2)c(C)c1C(=O)NCCc1ccc(Cl)cc1	1%	-6%	-5%	-8%	-17	-2
CCc1nnc(NC(=O)CSc2nncc(=O)n2N)s1	-4%	-8%	-1%	4%	-9	-3
COC(=O)c1sccc1S(=O)(=O)N(CC(=O)NCc1ccc(C)cc1)c1ccc(Cl)cc1	1%	x	x	x	x	x
CNC(=S)N/N=C/c1ccc(-c2ccc(C(=O)O)cc2)o1	-26%	14µM*	-6%	-2%	56*	23*
O=C(NNC(=O)c1ccc([N+](=O)[O-])cc1)c1ccncc1	-12%	-3%	6%	3%	-12	1
CC(=O)Cc1nsc(Nc2cccc(C)c2)n1	2%	-8%	-1%	x	92*	28*
O=C(CNC(=O)c1ccc(Cl)cc1Cl)OCN1C(=O)c2ccccc2C1=O	-3%	x	2%	x	x	x
CNC(=O)c1sc(-c2ccccc2)nc1C	-5%	9%	-3%	-3%	132*	39*
C=CCn1c2ccccc2c2nnc(SC(CC)C(=O)Nc3sc4c(c3C#N)CCCC4)nc21 (centres undefined)	1%	5%	-6%	4%	7	24*
O=C(Nc1nc2ccccc2[nH]1)c1ccccc1[N+](=O)[O-]	4%	-3%	0%	x	51*	35*
O=C(Nc1nccs1)c1cnccn1	4%	2%	-2%	6%	24	2
COc1ccc2[nH]c3c(=O)n(CCCCC(=O)N4CCC(C(N)=O)CC4)c(=S)[nH]c3c2c1	6.3µM*	4µM*	0%	0%	32	-2
Cc1cn(CCC(=O)Nc2ccc(N3CCOCC3)cc2)c2ccccc12	-2%	2%	-2%	-6%	61*	66*
O=C(CC(c1ccccc1)C1CCCCC1=O)c1ccco1 (centres undefined)	4%	5%	23%	-3%	63*	38*
CCN(CC(=O)Nc1ccc(NC(C)=O)cc1)C(=O)C1COc2ccccc2O1 (centres undefined)	-7%	-1%	-10%	10%	-12	-4
COc1ccc(C(=O)Nc2ncccc2C)cc1S(=O)(=O)N1CCCc2ccccc21	u	x	-1%	x	x	x
CCCc1cc(C(=O)Nc2cc(C)ccc2O)no1	-3%	-8%	-10%	-11%	49*	18*
C/C(=N\Nc1nc(C)cc(-c2ccccc2)n1)c1cccc(N)c1	2%	-14%	-2%	-17%	23*	16*
Cc1cc(NC(=O)c2ccoc2C)ccc1Br	-12%	x	5%	x	x	x
C=C(C)C1CC=C(C)/C(=N/NC(=O)c2ccc(NC(=O)c3cccc(C)c3)cc2)C1 (centres undefined)	3%	0%	9%	-5%	13	-1
COC(=O)Oc1ccc(/C=C/C(=O)OC(C)C)cc1OC(=O)OC	-8%	-1%	-28%	-11%	49	30*
Cc1nc2c(C(=O)NC(C)c3ccccc3)cnn2c(C)c1Cc1ccccc1 (centres undefined)	-8%	x	x	x	x	x
CCN(CC)S(=O)(=O)c1cccc(C(=O)Nc2cc3oc4ccccc4c3cc2OC)c1	21%	2%	-7%	0%	-1	-4
CCc1cc2c(=O)n(-c3ccccc3)c(SCC(N)=O)nc2s1	1%	-2%	1%	5%	-8	14
CC1CN(c2ccc([N+](=O)[O-])cc2F)CCN1C(=O)c1ccco1 (centres undefined)	9%	-2%	-2%	-38%	-18	-1
SMILES	TbPYK inhibitor	LmPK inh	SARS PLpro yeast	NS1 function inh	Shiga toxin inh	CHX counter
COc1ccc(C(=O)OC(C)CN2CCN(C)CC2)cc1OC (centres undefined)	2%	-1%	4%	-8%	10	4
COc1cccc(N2CCN(S(=O)(=O)c3ccc4c(c3)NC(=O)C(C)C(=O)N4)CC2)c1 (centres undefined)	-4%	-5%	16%	30%	-11	-2
Cc1c(/C=N/NC(=O)c2sc3ccccc3c2Cl)cnn1C	-3%	0%	-9%	-86%	14	13
C/C(Cn1cnc([N+](=O)[O-])n1)=N\NC(=O)c1ccccc1F	3%	x	x	x	x	x
c1ccc(CSc2nnc3ccc(-c4cccs4)nn23)nc1	0%	3%	-12%	x	61*	32
Cn1ncc2c1ncn1nc(CCc3ccccc3)nc21	-1%	-5%	-1%	-6%	68*	52*
CCCCSc1ccc2nc(-c3ccc(C#N)cc3)cn2c1	-5%	-3%	-3%	-52%	58	58*
Fc1cccc(-c2cc3nc4c(c(N5CCOCC5)n3n2)CCCC4)c1	-12%	-3%	-16%	-75%	48*	52*
O=C(CNCc1ccccc1Cl)Nc1ccc2c(c1)OCCO2	4%	-6%	1%	0%	87*	45*
O=[N+]([O-])c1ccc(C(c2sc3nc(-c4ccco4)nn3c2O)N2CCN(Cc3ccccc3)CC2)cc1 (centres undefined)	-16%	x	x	x	x	x
CCc1cc2c3c(c1)C1(C(=O)N3C(C)(C)CC2C)C(C#N)=C(N)N2C(=C1C#N)Nc1ccccc12 (centres undefined)	-5%	0%	-13%	23%	-7	-2
Nc1nc2c(s1)COc1ccccc1-2	-18%	4%	-7%	-65%	42	14*
N#Cc1ccsc1NC(=O)COC(=O)c1cc(Br)ccc1O	6%	4%	-2%	3%	84*	45*
Cc1ccc(N=Cc2cc(Cc3ccccc3Cl)cc([N+](=O)[O-])c2O)c(O)c1	-3%	-5%	-18%	x	55	31*
CCOC(=O)c1sc2nc(NC(=O)C(C)(C)C)sc2c1C	1%	1%	-16%	18%	105*	36*
O=c1[nH]c2ccc(S(=O)(=O)NCc3ccccc3)cc2[nH]1	-5%	0%	0%	x	-21	-1
Cc1c(NC(=O)COC(=O)CCC(=O)c2ccc(Cl)cc2)c(=O)n(-c2ccccc2)n1C	-16%	-3%	-1%	x	-2	-2
O=C(C=Cc1ccccc1)c1cccs1	-17%	x	x	x	x	x
CCc1c(C)nc(SCC(=O)c2cccs2)c(C#N)c1C	-2%	-7%	-9%	-6%	40	39*
CCc1ccc(-c2nc(CS(=O)CC(=O)NCCCN3CCOCC3)c(C)o2)cc1 (centres undefined)	-2%	2%	-2%	14%	14	11
COc1ccccc1N=CC=C1OC(C)(C)C(C)(C)O1	3%	9%	-1%	x	50	10*
CC(C)c1ccc(OCC(=O)Nc2c(C(=O)c3ccc(F)cc3)oc3ccccc23)cc1	0%	x	x	x	x	x
CN(c1ccccc1)S(=O)(=O)c1ccc(Cl)c(C(=O)Nc2ccccc2N2CCOCC2)c1	1%	x	1%	x	x	x
CC(=O)Nc1cccc(OCC(=O)Nc2ccccc2)c1	-2%	-23%	-1%	10%	114*	47*
COc1ccc2c(c1)O[C@@H](c1cccc(C(F)(F)F)c1)[C@H](O)C2=O	x	5%	-7%	-39%	3	1
SMILES	TbPYK inhibitor	LmPK inh	SARS PLpro yeast	NS1 function inh	Shiga toxin inh	CHX counter
CCOC(=O)C1CCCN(C(=O)c2cc(CN3C(=O)c4ccccc4C3=O)ccc2OC)C1 (centres undefined)	4%	x	-9%	x	x	x
CSCC(O)Cn1ncc2ccccc2c1=O (centres undefined)	4%	0%	-5%	-3%	33	21*
O=S1(=O)N=C(N2CCOCC2)c2ccccc21	-4%	-2%	-1%	7%	29	2
COc1ccccc1NC(=O)c1ccccc1NC(=O)c1ccccc1C(=O)O	-7%	7%	1%	u	x	16*
OC(c1ccccc1)c1nc(-c2cccs2)cs1 (centres undefined)	2%	x	x	x	x	x
Nc1n[nH]c(C2CC2)c1N=Nc1ccc(Cl)c(Cl)c1	6%	2%	-20%	u	51*	22

Source: PubChem (National Center for Advancing Translational Sciences (NCATS))
